The first assay addresses T1, Dual specificity protein kinase TTK (Homo sapiens) (UniProt P33981).
T1 sequence (whole entry): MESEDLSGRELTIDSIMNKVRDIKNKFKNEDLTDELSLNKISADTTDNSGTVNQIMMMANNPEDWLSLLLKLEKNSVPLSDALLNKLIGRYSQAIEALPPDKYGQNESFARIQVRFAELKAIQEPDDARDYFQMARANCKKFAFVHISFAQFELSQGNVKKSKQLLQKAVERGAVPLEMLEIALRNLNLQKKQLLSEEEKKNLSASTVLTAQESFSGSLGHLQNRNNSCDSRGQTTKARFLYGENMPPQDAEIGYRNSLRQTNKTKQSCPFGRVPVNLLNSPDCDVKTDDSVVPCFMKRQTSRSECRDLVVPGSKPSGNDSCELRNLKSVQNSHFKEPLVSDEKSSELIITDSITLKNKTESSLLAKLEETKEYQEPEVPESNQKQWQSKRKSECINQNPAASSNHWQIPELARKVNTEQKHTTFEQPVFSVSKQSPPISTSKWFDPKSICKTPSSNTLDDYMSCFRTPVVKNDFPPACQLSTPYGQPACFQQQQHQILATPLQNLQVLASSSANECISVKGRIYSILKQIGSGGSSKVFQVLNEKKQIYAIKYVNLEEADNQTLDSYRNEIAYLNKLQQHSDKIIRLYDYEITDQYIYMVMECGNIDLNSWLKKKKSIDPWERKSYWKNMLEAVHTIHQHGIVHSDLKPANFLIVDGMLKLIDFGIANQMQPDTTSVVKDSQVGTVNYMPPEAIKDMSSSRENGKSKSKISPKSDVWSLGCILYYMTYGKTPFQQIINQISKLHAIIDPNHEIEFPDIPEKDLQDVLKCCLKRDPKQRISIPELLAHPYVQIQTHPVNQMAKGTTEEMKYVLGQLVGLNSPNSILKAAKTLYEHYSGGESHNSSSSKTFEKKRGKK
The note with it: at 0.1 µM.
The inhibition is the change of the read-out against control, counted positive when it falls. As to `COc1cc2ncn(-c3cc(OCc4cccs4)c(C(N)=O)s3)c2cc1OC`, the inhibition came out at 4.76%.

Turning to `COc1cc(C)c(N(C)C(=O)CN(C)C)cc1Nc1nc(Nc2cccc(F)c2C(N)=O)c2cc[nH]c2n1`, the inhibition is 4.16%.

Turning to `CN(C)CCCNc1nccc(-c2c(-c3ccc(F)cc3)nn3cc(C(F)(F)F)ccc23)n1`, the inhibition was 2.37%. Take `COc1cccc(/C=N/Nc2ncnc3c2cnn3-c2cccc(OC)c2)c1`: the inhibition came out at 7.19%. Still for that read-out and setting: then `CCC(=O)Nc1ccc(C)c(-c2ccc(C(=O)NCC3CC3)cc2)c1`, with 8.14%; and `CCS(=O)(=O)c1ccc(OC)c(Nc2ncc(-c3cccc(-c4ccccc4F)c3)o2)c1`, with 0.9%. Regarding `C#Cc1cccc(Nc2ncnc3ccc(OCCCCNCCS(C)(=O)=O)cc23)c1`, the inhibition came to 9.49%. With `CS(=O)(=O)CCNCc1ccc(-c2ccc3ncnc(Nc4ccc(OCc5ccccc5)c(Br)c4)c3c2)o1`, the inhibition stood at 11.1%. On the same count and under the same terms, then `COc1cc2ncn(-c3cc(OCCc4ccccc4)c(C(N)=O)s3)c2cc1OC`, with 1.17%; and `NS(=O)(=O)c1ccc(N/N=C2\C(=O)Nc3ccc(-c4cnco4)cc32)cc1`, with 15.1%; and `Cc1ccc(C(=O)NC2CCC2)cc1-c1ccc(C(=O)NCC2CC2)cc1`, with 4.58%. Still for that read-out and setting: then `COc1ccc2cc(-c3c(-c4ccncc4)nc(-c4ccc([S+](C)[O-])cc4C)n3C)ccc2c1` (stereo unspecified), with -1.41%; and `COc1cc(N2CCN(C(C)C)CC2)ccc1Nc1nc(Nc2ccc(F)cc2C(=O)NC[C@@H](O)CO)c2cc[nH]c2n1`, with 74%.

Turning to `COc1ccc2ncn(-c3cc(O[C@H](C)c4ccccc4Cl)c(C(N)=O)s3)c2c1`, the inhibition is 6.36%.

In the case of `Fc1ccc(-c2nc3n(c2-c2ccncc2)CCS3)cc1`, the inhibition came to 6.93%. The same measure, in the same setting: then `CN1CCN(CCCNc2nc3ccc(Oc4ccc(NC(=O)Nc5cc(C(F)(F)F)ccc5F)cc4)cc3[nH]2)CC1`, with 1.87%; and `Fc1ccc(-c2c(-c3ccncc3)nc3n2CCS3)cc1`, with 5.74%; and `NCc1ccc(-n2c(-c3nonc3N)nc3cnccc32)cc1`, with 19.4%.

Turning to `Fc1ccc(-c2ncn(C3CCNCC3)c2-c2ccnc(Oc3ccc(F)c(F)c3)n2)cc1`, the inhibition came out at 10.3%.

Turning to `Fc1ccc(-c2ncn(C3CCNCC3)c2-c2ccnc(Oc3ccc(Oc4ccccc4)cc3)n2)cc1`, the inhibition is 6.67%. The same measure, in the same setting: then `C[C@@H](Oc1cc(-n2cnc3ccc(OC4CCN(C)CC4)cc32)sc1C(N)=O)c1ccccc1Cl`, with 6.06%.

As to `c1ccc(-c2n[nH]cc2-c2ccnc(-c3ccc(OCCN4CCOCC4)cc3)c2)nc1`, the inhibition was -2.01%. Consider `c1ccc(Oc2ccc(Nc3ncc(-c4ccccc4)o3)cc2)cc1`, for which the inhibition stood at 2.58%. As for `COc1cccc(-n2cnc3c(N/N=C/c4ccncc4)ncnc32)c1`, the inhibition worked out at 0.25%.

With `C[C@@H](Oc1cc(-n2cnc3ccc(OCC4CCN(C)CC4)cc32)sc1C(N)=O)c1ccccc1Cl`, the inhibition was found to be 93.6%. Consider `CCN(CC)Cc1ccc(Nc2nccc(-c3cnn4ncccc34)n2)cc1`, for which the inhibition was determined as 12.4%. Take `Cc1nnc(-c2ccc(C)c(-c3ccc(C(=O)NCc4ccc(Cl)cc4)cc3)c2)o1`: the inhibition was determined as 11.7%. The same measure, in the same setting: under `O=C(Nc1n[nH]c2cc(-c3ccccc3)ccc12)C1CC1` stands 5.95%; under `COc1cc(Nc2ncc3c(C)nc(-c4cccc(Oc5ccccc5)c4)n3n2)cc(OC)c1OC`, 3.03%; under `Clc1ccc(CNc2nccc(-c3cnn4ncccc34)n2)cc1`, 0.13%. Same read-out and setting: then `CN(C)c1ccc2c(c1)/C(=C/Nc1ccc(S(N)(=O)=O)cc1)C(=O)N2`, with 5.45%; and `CNC(=O)c1cncc(/C=C/c2c(C)cccc2C)c1`, with 1.49%. Still for that read-out and setting: under `COc1cc(Nc2ncc3c(C)nc(-c4cccc(C(F)(F)F)c4)n3n2)cc(OC)c1OC` stands 8.36%.

Another assay has as its system T2, Receptor-type tyrosine-protein kinase FLT3 (Homo sapiens), P36888 [D835Y].
T2 sequence (whole entry): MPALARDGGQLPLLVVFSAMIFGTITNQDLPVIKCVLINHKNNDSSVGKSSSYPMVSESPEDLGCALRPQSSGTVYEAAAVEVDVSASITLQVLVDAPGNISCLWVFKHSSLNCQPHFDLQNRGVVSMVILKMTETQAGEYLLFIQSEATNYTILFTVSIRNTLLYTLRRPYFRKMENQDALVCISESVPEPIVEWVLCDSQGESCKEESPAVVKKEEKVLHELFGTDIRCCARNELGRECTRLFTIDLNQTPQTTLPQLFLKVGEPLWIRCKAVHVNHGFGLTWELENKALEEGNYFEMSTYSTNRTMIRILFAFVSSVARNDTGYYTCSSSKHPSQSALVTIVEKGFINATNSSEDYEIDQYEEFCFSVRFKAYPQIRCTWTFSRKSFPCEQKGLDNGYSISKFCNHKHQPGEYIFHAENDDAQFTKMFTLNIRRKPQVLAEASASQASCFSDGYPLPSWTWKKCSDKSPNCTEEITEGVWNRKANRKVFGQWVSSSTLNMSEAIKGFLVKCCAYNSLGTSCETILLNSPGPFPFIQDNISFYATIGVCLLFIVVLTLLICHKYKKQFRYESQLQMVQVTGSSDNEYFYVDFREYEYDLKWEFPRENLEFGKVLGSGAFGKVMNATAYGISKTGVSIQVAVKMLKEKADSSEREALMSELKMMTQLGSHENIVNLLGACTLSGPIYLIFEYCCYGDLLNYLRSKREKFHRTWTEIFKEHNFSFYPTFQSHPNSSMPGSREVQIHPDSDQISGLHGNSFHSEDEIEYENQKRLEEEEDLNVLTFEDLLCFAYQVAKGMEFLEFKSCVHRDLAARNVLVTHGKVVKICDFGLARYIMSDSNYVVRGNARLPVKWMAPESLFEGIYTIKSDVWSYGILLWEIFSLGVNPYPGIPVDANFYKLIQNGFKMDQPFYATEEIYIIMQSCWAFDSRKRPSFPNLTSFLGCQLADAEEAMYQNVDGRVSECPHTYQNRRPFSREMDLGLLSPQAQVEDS
Conditions: at 1 µM.
Regarding `COc1cc2ncn(-c3cc(OCc4cccs4)c(C(N)=O)s3)c2cc1OC`, the inhibition amounted to 1.62%. The same measure, in the same setting: then `COc1cc(C)c(N(C)C(=O)CN(C)C)cc1Nc1nc(Nc2cccc(F)c2C(N)=O)c2cc[nH]c2n1`, with 2.97%; and `CN(C)CCCNc1nccc(-c2c(-c3ccc(F)cc3)nn3cc(C(F)(F)F)ccc23)n1`, with 2.47%; and `COc1cccc(/C=N/Nc2ncnc3c2cnn3-c2cccc(OC)c2)c1`, with 7.24%.

`CCC(=O)Nc1ccc(C)c(-c2ccc(C(=O)NCC3CC3)cc2)c1`: the inhibition was 3.02%. As to `CCS(=O)(=O)c1ccc(OC)c(Nc2ncc(-c3cccc(-c4ccccc4F)c3)o2)c1`, the inhibition is 45%. The same measure, in the same setting: then `C#Cc1cccc(Nc2ncnc3ccc(OCCCCNCCS(C)(=O)=O)cc23)c1`, with 1.41%; and `CS(=O)(=O)CCNCc1ccc(-c2ccc3ncnc(Nc4ccc(OCc5ccccc5)c(Br)c4)c3c2)o1`, with -0.11%; and `COc1cc2ncn(-c3cc(OCCc4ccccc4)c(C(N)=O)s3)c2cc1OC`, with 1.07%. Still for that read-out and setting: under `NS(=O)(=O)c1ccc(N/N=C2\C(=O)Nc3ccc(-c4cnco4)cc32)cc1` stands 73.1%; under `Cc1ccc(C(=O)NC2CCC2)cc1-c1ccc(C(=O)NCC2CC2)cc1`, 8.02%. On the same count and under the same terms, then `COc1ccc2cc(-c3c(-c4ccncc4)nc(-c4ccc([S+](C)[O-])cc4C)n3C)ccc2c1` (stereo unspecified), with 4.56%. For `COc1ccc2ncn(-c3cc(O[C@H](C)c4ccccc4Cl)c(C(N)=O)s3)c2c1`, the inhibition came to 2.74%. The same measure, in the same setting: under `Fc1ccc(-c2nc3n(c2-c2ccncc2)CCS3)cc1` stands -0.91%.

Consider `CN1CCN(CCCNc2nc3ccc(Oc4ccc(NC(=O)Nc5cc(C(F)(F)F)ccc5F)cc4)cc3[nH]2)CC1`, for which the inhibition turned out to be 1.66%. For the molecule `Fc1ccc(-c2c(-c3ccncc3)nc3n2CCS3)cc1`, the inhibition is -4.22%. Same read-out and setting: under `NCc1ccc(-n2c(-c3nonc3N)nc3cnccc32)cc1` stands 6.04%. For the molecule `CCS(=O)(=O)c1ccc(OC)c(Nc2ncc(-c3ccccc3Cl)o2)c1`, the inhibition stood at 17.4%.

Consider `Fc1ccc(-c2ncn(C3CCNCC3)c2-c2ccnc(Oc3ccc(F)c(F)c3)n2)cc1`, for which the inhibition was -6.12%.

Turning to `Fc1ccc(-c2ncn(C3CCNCC3)c2-c2ccnc(Oc3ccc(Oc4ccccc4)cc3)n2)cc1`, the inhibition is -1.89%. With `C[C@@H](Oc1cc(-n2cnc3ccc(OC4CCN(C)CC4)cc32)sc1C(N)=O)c1ccccc1Cl`, the inhibition came out at 12.2%.

As to `c1ccc(-c2n[nH]cc2-c2ccnc(-c3ccc(OCCN4CCOCC4)cc3)c2)nc1`, the inhibition was determined as 1.73%. Same read-out and setting: then `c1ccc(Oc2ccc(Nc3ncc(-c4ccccc4)o3)cc2)cc1`, with 1.21%; and `COc1cccc(-n2cnc3c(N/N=C/c4ccncc4)ncnc32)c1`, with 9.6%; and `C[C@@H](Oc1cc(-n2cnc3ccc(OCC4CCN(C)CC4)cc32)sc1C(N)=O)c1ccccc1Cl`, with 11.7%. Same read-out and setting: under `CCN(CC)Cc1ccc(Nc2nccc(-c3cnn4ncccc34)n2)cc1` stands 17.1%; under `Cc1nnc(-c2ccc(C)c(-c3ccc(C(=O)NCc4ccc(Cl)cc4)cc3)c2)o1`, -0.11%; under `O=C(Nc1n[nH]c2cc(-c3ccccc3)ccc12)C1CC1`, 4.54%. The same measure, in the same setting: then `COc1cc(Nc2ncc3c(C)nc(-c4cccc(Oc5ccccc5)c4)n3n2)cc(OC)c1OC`, with 20.2%. For the molecule `Clc1ccc(CNc2nccc(-c3cnn4ncccc34)n2)cc1`, the inhibition turned out to be 2.01%. The same measure, in the same setting: under `CN(C)c1ccc2c(c1)/C(=C/Nc1ccc(S(N)(=O)=O)cc1)C(=O)N2` stands 33.6%; under `CNC(=O)c1cncc(/C=C/c2c(C)cccc2C)c1`, 5.46%; under `COc1cc(Nc2ncc3c(C)nc(-c4cccc(C(F)(F)F)c4)n3n2)cc(OC)c1OC`, 35.8%.

The values above are taken from ChEMBL document CHEMBL1961873, “Compounds: GSK PKIS; Assays: Nanosyn kinase panel” (2012).
